Screening data from PubChem BioAssay.
In the library only some 3.5% were active in any assay of this set; here they are far more common.
FBW7 act – activators of human E3 ligase FBW7; Q969H0; AlphaScreen FBW7–phospho-cyclin E peptide binding, activator screen; normalized activity (activation), % at 26.1 µM; 650,000 compounds, 0.13% hits; in the data active = normalized activity above about 1.9%;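 note: purified mutant Fbw7 with reduced substrate affinity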
Target sequence (Q969H0 whole entry, looked up): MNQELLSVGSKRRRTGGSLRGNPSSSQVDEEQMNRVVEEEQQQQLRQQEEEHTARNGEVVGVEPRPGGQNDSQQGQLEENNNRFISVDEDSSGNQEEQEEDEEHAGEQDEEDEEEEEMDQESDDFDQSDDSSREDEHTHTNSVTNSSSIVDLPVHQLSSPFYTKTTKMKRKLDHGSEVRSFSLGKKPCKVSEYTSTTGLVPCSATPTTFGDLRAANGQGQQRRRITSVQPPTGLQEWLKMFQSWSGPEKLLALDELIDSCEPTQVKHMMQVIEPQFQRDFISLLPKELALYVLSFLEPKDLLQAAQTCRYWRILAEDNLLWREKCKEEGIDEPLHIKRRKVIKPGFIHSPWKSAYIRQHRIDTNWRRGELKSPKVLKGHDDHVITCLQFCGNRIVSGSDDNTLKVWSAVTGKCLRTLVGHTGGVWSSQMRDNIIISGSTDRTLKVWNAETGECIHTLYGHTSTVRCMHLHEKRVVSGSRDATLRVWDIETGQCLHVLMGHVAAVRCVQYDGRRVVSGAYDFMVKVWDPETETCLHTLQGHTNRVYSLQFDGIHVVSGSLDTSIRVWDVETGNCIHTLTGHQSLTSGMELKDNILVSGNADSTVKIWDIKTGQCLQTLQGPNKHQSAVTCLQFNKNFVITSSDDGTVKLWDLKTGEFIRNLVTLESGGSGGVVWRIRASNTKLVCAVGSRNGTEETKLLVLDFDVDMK
MITF primary – inhibitors of human MITF. AID 1259374. O75030. 650,000 compounds, 0.91% hits. AlphaScreen MITF homodimerization, bead proximity signal. inhibition, % at 2.6 µM; in the data active = inhibition above about 50%;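 note: 0% = vehicle wells with protein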
TEAD-YAP block – TEAD-YAP interaction inhibition | HEK-TIYL cells, TEAD-Gal4/YAP UAS-luciferase luminescence | inhibition, % at 9.12 µM | 640,000 compounds, 1.4% hits; in the data active = inhibition above about 32%;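 note: 0% = median of test compound wells and 100% = reference inhibitor wells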
GPR151 activ – activates the human receptor GPR151 | PathHunter beta-arrestin GPR151 cells, luminescence | 650,000 compounds, 1% hits | activation, % at 11.2 µM | AID 1508602; in the data active = activation above about 4.9%;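 note: 0% = median of compound wells and 100% = cells with positive control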
The depositor's hits bear a star; ! = a repeat was not active.

SMILES	FBW7 act	MITF primary	TEAD-YAP block	GPR151 activ
COc1ccc(/C=C/c2cc(C(=O)O)c3ccccc3n2)cc1	-0.1	0.6	60.3*	-1.5
COc1cccc2sc(N3CCN(c4nc5ccccc5s4)CC3)nc12	0.0	6.2	-3.5	1.6
CCOC(=O)c1c(N)sc(-c2ccccc2)c1Cc1ccccc1	-0.1	-6.6	-1.3	0.6
CCCC(=O)Nc1ccc(Cl)c(C(F)(F)F)c1	0.5	10.0	14.4	2.2
C=CCN1CCN(c2c(Cl)cccc2NC(=O)c2cscn2)CC1	-0.3	-3.9	-23.3	-0.2
O=C(/C=C/c1cccs1)Nc1ccccc1C(F)(F)F	0.0	-2.2	-36.8	0.3
CCOC(=O)c1ccc(Nc2c3c(nc4ccccc24)CCC3)cc1	0.4	-6.8	42.3*	-0.4
Clc1ccc(-c2cn3nc4c(nc3n2)CCCC4)cc1	-0.1	-1.7	-20.0	-1.9
O=C(O)c1cc(N=Cc2c(O)n(Cc3ccco3)c(=O)[nH]c2=O)ccc1Cl	-0.2	76.2*	5.1	-0.4
CC(=O)c1ccc(-c2nc(-c3cccc(NS(C)(=O)=O)c3)cnc2N)cc1	0.4	1.8	-3.7	-0.2
COc1cc(/C=C(\C#N)C(=O)O)ccc1O	0.1	10.3	1.1	2.3
O=C(COc1ccc(Cl)cc1Cl)Nn1c(SCc2cccc(F)c2)nc2ccccc2c1=O	0.1	4.8	-11.3	-1.1
CC(=O)Nc1cccc(NC(=O)c2cc3ccccc3oc2=O)c1	0.0	-9.4	45.5*	-1.9
COc1ccc(/C=C2/C(=O)NC(=O)N(c3ccc(C)cc3)C2=O)c(OC)c1	0.5	16.6	6.6	0.6
OCCC1CN(Cc2ccn[nH]2)CCN1Cc1ccccc1F (stereo unspecified)	0.1	2.4	4.6	-0.6
Oc1ccc(/C=N/Nc2nc(Nc3ccccc3)nc(Nc3ccccc3)n2)c(O)c1	-0.2	7.7	50.8*	-0.1
O=C(N/N=C/c1ccc(O)cc1O)c1ccc(I)cc1	-0.2	29.2	45.5*	2.8
COc1ccc(S(=O)(=O)Oc2c(C=O)cccc2OC)cc1	-0.1	-7.5	46.2*	-0.4
NNC(=O)c1cncn1-c1ccccc1	-0.1	-16.0	37.1*	0.0
O=C(NCc1cccnc1)/C(=C/c1ccc(-c2ccc(Br)cc2)o1)S(=O)(=O)c1ccccc1	0.0	1.9	35.4*	-0.3
O=C1CCCN1c1ccc(NS(=O)(=O)c2ccc(F)cc2)cc1	0.0	9.0	31.2	-0.8
CC(=O)c1c(C)nn(C(=O)c2ccco2)c1C	0.0	0.5	-4.1	-0.7
CC(C)C(=O)N1CCCC(c2nc(N3CCN(C)CC3)ncc2-c2ccncc2)C1 (stereo unspecified)	0.0	-3.3	-2.2	0.0
OCCC1CCCCN1c1ccnc2c(-c3ccc(Cl)cc3)cnn12 (stereo unspecified)	0.4	-10.8	47.1*	0.4
COc1ccc(-c2cn3cc(-c4ccccc4)nc3n2C)cc1	-0.3	-3.7	97.0*	-1.4
SMILES	FBW7 act	MITF primary	TEAD-YAP block	GPR151 activ
CCN(CCO)C(=O)c1sc2ncnc(NCCCOC)c2c1C	0.1	5.3	6.2	-0.8
Cc1ccc2nc(-c3ccc(O)c(O)c3)cn2c1	0.0	0.4	54.4*	-7.1
CC(=O)OC1C(=O)c2ccccc2C(=O)C1OC(C)=O (stereo unspecified)	0.0	18.0	8.2	-2.6
N/C(=N\N=C\c1ccc(O)c(O)c1)SC1CC(=O)N(c2ccc(C(=O)O)cc2)C1=O (stereo unspecified)	0.1	81.8*	-5.9	0.3
Cc1ccc(S(=O)(=O)Nc2ccccc2C(=O)Nc2nc(-c3ccc(Br)cc3)cs2)cc1	-0.3	-8.0	38.1*	1.9
CCN1/C(=C\C=C(/C)C=O)Sc2ccccc21	-0.4	8.5	10.9	3.2
CCOC(=O)c1c(C)oc2cc(Cl)c(OC)c(OC)c12	0.1	-4.7	5.1	0.6
O=c1[nH]nc(SCc2cccc(Oc3ccccc3)c2)c(=S)[nH]1	0.0	4.8	4.1	-1.3
COc1ccccc1Nc1nc(NCc2ccco2)c2ccccc2n1	-0.2	-6.6	3.9	-1.4
COc1ccccc1N1CCN(CC(O)COc2cccc3ccccc23)CC1 (stereo unspecified)	0.2	12.5	38.4*!	-0.3
CCOC(=O)c1[nH]c(C)c(C(=O)c2ccc(C)cc2)c1C	-0.1	6.3	33.8*	1.3
O=C1N(Cc2cccnc2)C[C@@H]2C[C@@H](c3ccc(Oc4ncccn4)cc3)N3CCC[C@@]123	0.0	5.3	1.2	0.4
CCOC(=O)/C(N=Nc1ccc(O)cc1)=C(\C)O	0.0	-8.1	-10.3	-5.4
CCOc1ccc(-n2c(CNC(=O)c3ccco3)nnc2SCC(=O)N2N=C(c3ccc(OC)cc3)CC2c2ccc(C)cc2)cc1 (stereo unspecified)	0.1	-0.3	8.4	1.3
OC[C@@H]1CCCN1c1ccnc2c(-c3ccc(Cl)cc3)cnn12	-0.2	19.5	85.1*	-1.3
COc1cc(Nc2cc(NCCc3ccc(O)cc3)nc(N)n2)cc(OC)c1OC	0.1	1.7	9.7	0.1
CN(Cc1ccccc1)S(=O)(=O)c1cc(C(=O)Nc2ccc(Oc3ccccc3)cc2)ccc1F	0.1	27.5	61.4*	0.0
CCC(C)NC(=O)c1cc(-c2ccccc2O)no1 (stereo unspecified)	0.0	-7.1	-65.1	0.6
COc1ccc2[nH]c3c(=O)n(Cc4ccc(Cl)cc4)cnc3c2c1	0.2	14.1	2.0	-2.0
O=C(c1cc(-c2ccccc2)on1)N1CCCCCC1	0.7	23.3	-66.8	-1.0
O=C(N/N=C/c1ccc2ncccc2c1)c1ccco1	0.0	10.8	41.1*	-8.8
CCCN(CCC)c1ncnc(N)c1[N+](=O)[O-]	-0.1	-10.6	60.7*	-1.6
Cc1ccc(-n2c(C)cc(/C=C3\NC(=S)NC3=O)c2C)cc1	0.0	4.5	0.6	0.0
Cc1cc2nc3cc(N)c(C)cc3cc2cc1N	0.1	7.7	72.5*	0.6
CCc1cc2c(SCC(=O)Nc3ccc(Br)cc3)ncnc2s1	0.1	-4.9	9.7	-0.2
Cc1c(C(=O)OCC2CCCO2)[nH]c2c1C(=O)CC(c1ccco1)C2 (stereo unspecified)	-0.2	32.6	51.7*	-0.2
CCOc1ccc(N/C=C/C(=O)c2ccc(OC)cc2)c([N+](=O)[O-])c1	0.0	-4.2	43.4*	0.2
Cc1onc(-c2ccccc2)c1C(=O)NC1=NCCS1	-0.2	7.8	3.7	0.7
